Measured values taken from PubChem BioAssay (NCATS).
Inconclusive results are not listed. The source made the active and inactive calls. Calls come from the whole dose curve; as a rule, active = well fitted cell-killing curve with a large enough effect; inconclusive = small, poorly fitted or top-dose-only effect, or effect the other way; inactive = flat fitted curve, though single readings scatter.

How the values were obtained:
Experiment in all cases: Primary qHTS to identify gynecologic anti-cancer compounds using libraries of approved drugs and bioactive compounds (AID 1345084); note: nearly all actives have a fitted effect of over 55% in size
Hek293T = conditions: Gynecologic cancer cell panel viability, ATPlite luminescence, 48 h, control line for the selectivity index; series mostly up to 57.5 µM
Outline: (§1)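 In this quantitative HTS, cell killing is estimated from loss of ATP-dependent luciferase light. Cells see five compound concentrations over a 48 h exposure.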

JEG-3 = conditions: Gynecologic cancer cell panel viability, ATPlite luminescence, 48 h; series mostly up to 57.5 µM
Outline: as §1

OV90 = conditions: Gynecologic cancer cell panel viability, ATPlite luminescence, 48 h; series mostly up to 57.5 µM
Outline: as §1

PA-1 = conditions: Gynecologic cancer cell panel viability, ATPlite luminescence, 48 h; series mostly up to 57.5 µM
Outline: as §1

SKOV3 = conditions: Gynecologic cancer cell panel viability, ATPlite luminescence, 48 h; series mostly up to 57.5 µM
Outline: as §1

Tov-21-G = conditions: Gynecologic cancer cell panel viability, ATPlite luminescence, 48 h; series mostly up to 57.5 µM
Outline: as §1

Tov112D = conditions: Gynecologic cancer cell panel viability, ATPlite luminescence, 48 h; series mostly up to 57.5 µM
Outline: as §1
% is set by controls: 0 for no effect and ±100 for the full control effect.

CC1CC(O)C2(C)C(C(=O)O)=CCCC2C1(C)CCc1ccoc1 (stereo not drawn)
inactive: Potency (Hek293T) | Potency (JEG-3) | Potency (OV90) | Potency (PA-1) | Potency (SKOV3) | Potency (Tov-21-G) | Potency (Tov112D)

CC(=O)c1c(C)cc(O[C@@H]2O[C@H](CO)[C@@H](O)[C@H](O)[C@H]2O)cc1O
inactive: Potency (Hek293T) | Potency (JEG-3) | Potency (OV90) | Potency (PA-1) | Potency (SKOV3) | Potency (Tov-21-G) | Potency (Tov112D)

Nc1nonc1C(=Nc1ccc(F)c(Cl)c1)NO
inactive: Potency (Hek293T) | Potency (JEG-3) | Potency (OV90) | Potency (PA-1) | Potency (SKOV3) | Potency (Tov-21-G) | Potency (Tov112D)

O=c1ccn(C2OC(CO)C(O)C2O)c(=O)[nH]1 (stereo not drawn)
inactive: Potency (Hek293T) | Potency (JEG-3) | Potency (OV90) | Potency (PA-1) | Potency (SKOV3) | Potency (Tov-21-G) | Potency (Tov112D)

O=C(O)c1cc(O[C@@H]2O[C@H](CO[C@@H]3OC[C@@H](O)[C@H](O)[C@H]3O)[C@@H](O)[C@H](O)[C@H]2O)c2ccccc2c1O
inactive: Potency (Hek293T) | Potency (JEG-3) | Potency (OV90) | Potency (PA-1) | Potency (SKOV3) | Potency (Tov-21-G) | Potency (Tov112D)

O=C1NC(Cc2ccc(O)cc2)C(=O)N2CCCC12 (stereo not drawn)
inactive: Potency (Hek293T) | Potency (JEG-3) | Potency (OV90) | Potency (PA-1) | Potency (SKOV3) | Potency (Tov-21-G) | Potency (Tov112D)

CC1(C)CC2C(C1)C1(C)CCC13OC3(CO)C2O (stereo not drawn)
inactive: Potency (Hek293T) | Potency (JEG-3) | Potency (OV90) | Potency (PA-1) | Potency (SKOV3) | Potency (Tov-21-G) | Potency (Tov112D)

CC1(C)CC2C3=CCC4C5(C)CCC(OC6OC(C(=O)O)C(O)C(O)C6OC6OC(CO)C(O)C(O)C6OC6OC(CO)C(O)C(O)C6O)C(C)(CO)C5CCC4(C)C3(C)CCC2(C)C(OC2OCC(O)C(OC3OC(CO)C(O)C(O)C3O)C2O)C1O (stereo not drawn)
inactive: activity change, negative = cytotoxicity (Hek293T) 8.01% [at 6.55 µM] | activity change, negative = cytotoxicity (JEG-3) 6.32% [at 6.55 µM] | activity change, negative = cytotoxicity (OV90) -9.75% [at 6.55 µM] | activity change, negative = cytotoxicity (PA-1) 5.88% [at 6.55 µM] | activity change, negative = cytotoxicity (SKOV3) 16.1% [at 6.55 µM] | activity change, negative = cytotoxicity (Tov-21-G) -0.438% [at 6.55 µM] | activity change, negative = cytotoxicity (Tov112D) 1.06% [at 6.55 µM]

O=C(NCC(=O)N1CC[C@H](NC2CCC(O)(c3ccc(-c4ncccn4)cn3)CC2)C1)c1cccc(C(F)(F)F)c1 (stereo partly drawn)
inactive: Potency (Hek293T) | Potency (JEG-3) | Potency (OV90) | Potency (PA-1) | Potency (SKOV3) | Potency (Tov-21-G) | Potency (Tov112D)

CC1(C)CCC2(C(=O)OC3OC(COC4OC(CO)C(O)C(O)C4O)C(O)C(O)C3O)CCC3(C)C(=CCC4C5(C)CCC(O)C(C)(C(=O)O)C5CCC43C)C2C1O (stereo not drawn)
inactive: activity change, negative = cytotoxicity (Hek293T) 4.46% [at 11.6 µM] | activity change, negative = cytotoxicity (JEG-3) -2.36% [at 11.6 µM] | activity change, negative = cytotoxicity (OV90) 0.278% [at 11.6 µM] | activity change, negative = cytotoxicity (PA-1) -2.93% [at 11.6 µM] | activity change, negative = cytotoxicity (SKOV3) 21% [at 11.6 µM] | activity change, negative = cytotoxicity (Tov-21-G) 0.669% [at 11.6 µM] | activity change, negative = cytotoxicity (Tov112D) -1.2% [at 11.6 µM]

C[C@]12CCC[C@](C)(C(=O)O)C1CCC13C=C(CO)C(CCC12)C3 (stereo partly drawn)
inactive: Potency (Hek293T) | Potency (JEG-3) | Potency (OV90) | Potency (PA-1) | Potency (SKOV3) | Potency (Tov-21-G) | Potency (Tov112D)

CCCCCCc1cccc(NC(=O)[C@H](N)CCP(=O)(O)O)c1
inactive: activity change, negative = cytotoxicity (Hek293T) -0.817% [at 11.6 µM] | activity change, negative = cytotoxicity (JEG-3) 8.47% [at 11.6 µM] | activity change, negative = cytotoxicity (OV90) 3.38% [at 11.6 µM] | activity change, negative = cytotoxicity (PA-1) 2.71% [at 11.6 µM] | activity change, negative = cytotoxicity (SKOV3) -0.133% [at 11.6 µM] | activity change, negative = cytotoxicity (Tov-21-G) -2.84% [at 11.6 µM] | activity change, negative = cytotoxicity (Tov112D) 3.09% [at 11.6 µM]

CC12CC34C=CC(=O)C(C)(CCC(=O)O)C3C(CC1C4)O2 (stereo not drawn)
inactive: Potency (Hek293T) | Potency (JEG-3) | Potency (OV90) | Potency (PA-1) | Potency (SKOV3) | Potency (Tov-21-G) | Potency (Tov112D)

CC(/C=C/[C@]1(O)[C@@]2(C)CO[C@@]1(C)C[C@@H](O)C2)=C\C(=O)O[C@@H]1O[C@H](CO)[C@@H](O)[C@H](O)[C@H]1O
inactive: Potency (Hek293T) | Potency (JEG-3) | Potency (OV90) | Potency (PA-1) | Potency (SKOV3) | Potency (Tov-21-G) | Potency (Tov112D)

COc1ccc(/C=C/C(=O)O[C@@H]2[C@@H](OC(C)=O)[C@@H](OC(C)=O)[C@H](O[C@H]3[C@@H]4C=CO[C@@H](O[C@@H]5O[C@H](CO)[C@@H](O)[C@H](O)[C@H]5O)[C@@H]4[C@@]4(CO)O[C@@H]34)O[C@H]2C)cc1O
inactive: Potency (Hek293T) | Potency (JEG-3) | Potency (OV90) | Potency (PA-1) | Potency (SKOV3) | Potency (Tov-21-G) | Potency (Tov112D)

COc1cc([C@H]2OC[C@]3(OC(C)=O)[C@@H](c4ccc(O[C@@H]5O[C@H](CO)[C@@H](O)[C@H](O)[C@H]5O)c(OC)c4)OC[C@H]23)ccc1O
inactive: Potency (Hek293T) | Potency (JEG-3) | Potency (OV90) | Potency (PA-1) | Potency (SKOV3) | Potency (Tov-21-G) | Potency (Tov112D)

CCC(=O)N[C@@H]1Cc2ccccc2[C@H](c2ccccc2)C1
inactive: Potency (Hek293T) | Potency (JEG-3) | Potency (OV90) | Potency (PA-1) | Potency (SKOV3) | Potency (Tov-21-G) | Potency (Tov112D)

COC(=O)C1=C[C@@H](O)[C@@H](O)[C@H](O[C@@H]2O[C@H](COC(=O)/C=C/c3ccccc3)[C@@H](O)[C@H](O)[C@H]2O)C1
inactive: Potency (Hek293T) | Potency (JEG-3) | Potency (OV90) | Potency (PA-1) | Potency (SKOV3) | Potency (Tov-21-G) | Potency (Tov112D)

O=C(O)CCc1cccc(O[C@@H]2O[C@H](CO)[C@@H](O)[C@H](O)[C@H]2O)c1O
inactive: Potency (Hek293T) | Potency (JEG-3) | Potency (OV90) | Potency (PA-1) | Potency (SKOV3) | Potency (Tov-21-G) | Potency (Tov112D)

CCNC(=O)[C@@H]1CCCN1C(=O)[C@H](CCCN=C(N)N)NC(=O)[C@H](CC(C)C)NC(=O)[C@@H](C)NC(=O)[C@H](Cc1ccc(O)cc1)NC(=O)[C@H](CO)NC(=O)[C@H](Cc1c[nH]c2ccccc12)NC(=O)[C@H](Cc1cnc[nH]1)NC(=O)[C@@H]1CCC(=O)N1
inactive: Potency (Hek293T) | Potency (JEG-3) | Potency (OV90) | Potency (PA-1) | Potency (SKOV3) | Potency (Tov-21-G) | Potency (Tov112D)

Cc1cccc(-c2[nH]c(CNc3ccccc3F)nc2-c2ccc3ncnn3c2)n1
inactive: Potency (Hek293T) | Potency (JEG-3) | Potency (OV90) | Potency (PA-1) | Potency (SKOV3) | Potency (Tov-21-G) | Potency (Tov112D)

COc1cc(-c2cccc(O)c2)cc2c1OCO2
inactive: Potency (Hek293T) | Potency (JEG-3) | Potency (OV90) | Potency (PA-1) | Potency (SKOV3) | Potency (Tov-21-G) | Potency (Tov112D)

C/C(=C\CO)CC/C=C(\C)C(=O)O[C@H]1[C@H](OC2OC=C(C(=O)O)C3CCC(C)(O)C23)O[C@H](CO)[C@@H](O)[C@@H]1O (stereo partly drawn)
inactive: Potency (Hek293T) | Potency (JEG-3) | Potency (OV90) | Potency (PA-1) | Potency (SKOV3) | Potency (Tov-21-G) | Potency (Tov112D)

O=C(O[C@H]1[C@@H]2C=CO[C@@H](O[C@@H]3O[C@H](CO)[C@@H](O)[C@H](O)[C@H]3O)[C@@H]2[C@@]2(CO)O[C@@H]12)c1ccc(O)cc1
inactive: Potency (Hek293T) | Potency (JEG-3) | Potency (OV90) | Potency (PA-1) | Potency (SKOV3) | Potency (Tov-21-G) | Potency (Tov112D)
